The campaign covered roughly 1,000 compounds. About 410 (41%) were called active. The set was probably picked from earlier hits. Only a sample is shown. Values without a mark were called inactive.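 How the source made its calls: active means fitted half-maximal inhibitory concentration no more than tenfold above the top dose tested; inconclusive means flat fit with 30 to 70% activity, or poor fit; inactive means half-maximal concentration beyond tenfold above the top dose.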
Assay: YIC intramolecular FRET probe signal interference, dose response, counter-screen for RanGTP-importin-beta inhibitor project, biochemical, fluorescence FRET (AID 435026)
Conditions: Purified YIC probe, intramolecular FRET ratio YFP/CFP

Structure (SMILES) | IC50
CC(=O)c1cc(C#N)c(N2CC(C)OC(C)C2)nc1C (configuration not stated) | > 50 µM
CCN(CC(=O)Nc1cccc(S(=O)(=O)N2CCCCC2)c1)Cc1ccccc1 | > 50 µM
O=C(NNc1c2ccccc2nc2ccccc12)c1cc2ccccc2cc1O | > 50 µM
Cc1ccc(NC(=S)NCCN2CCOCC2)cc1 | > 50 µM
Cc1ccc(-n2c(=O)c(C#N)cc3c(=O)n4ccccc4nc32)cc1C | 1.78 µM (active)
CC(OC(=O)CNC(=O)c1cccc(F)c1)C(=O)NC1CCCCC1C (configuration not stated) | > 50 µM
N#C/C(=C/c1ccc(N2CCOCC2)o1)C(=O)N1CCOCC1 | 5.08 µM (active)
CC(C)C1C2=C(CC(C)(C)CC2=O)ON1c1ccccc1 (configuration not stated) | > 50 µM
COc1ccc(C(=O)C[n+]2ccc(N)c(C)c2C)cc1 | > 50 µM
Cc1ccc(N2CCN(c3ccc(C)cc3)C2c2ccccn2)cc1 | > 50 µM
CCN1C(=O)/C(=C2/Sc3ccccc3N2CCCS(=O)(=O)O)SC1=S | 15 µM (active)
CCOC(=O)c1oc2c(CN3CCN(CCO)CC3)c(O)c(CC)cc2c(=O)c1-c1nc2ccccc2s1 | 29.2 µM (active)
Cc1cc(O)ccc1NC1=CC(=O)CC(C)(C)C1 | > 50 µM
CCCNS(=O)(=O)c1ccc2c(c1)CCCN2C(C)=O | > 50 µM
CC(=O)N1CCc2c(sc(NC(=O)CCS(=O)(=O)c3ccc(C)cc3)c2C(N)=O)C1 | 38 µM (active)
C/C(=N\N)c1c(-c2ccccc2)c2cc(Br)ccc2[nH]c1=O | > 50 µM
OCCNCc1cccc(OCc2ccccc2Cl)c1 | > 50 µM
CN1CCN(c2cc(=O)n(-c3ccc(Cl)cc3)c(=O)[nH]2)CC1 | > 50 µM
Cc1nc2ccccc2c2oc(C(=O)NCCCN3CCC(C)CC3)cc12 | > 50 µM
CNC(=O)c1cc2c(ccc3ccccc32)oc1=N | 7.06 µM (active)
N#C/C(=C/c1ccc(N2CCCCC2)o1)C(=O)NCCc1c[nH]c2ccccc12 | 0.753 µM (active)
CCN(CC)c1nc(-c2ccccc2)cc(C(F)(F)F)c1C#N | 9.38 µM (active)
COc1cc(SC)ccc1C(=O)Nc1nc(C)cs1 | > 50 µM
O=C(Nc1ccccc1-c1ccccc1)c1cccs1 | > 50 µM

Structure (SMILES) | IC50
CC1CN(c2cc(=O)n(-c3cccc(Br)c3)c(=O)[nH]2)CC(C)O1 (configuration not stated) | > 50 µM
CCN1CCc2nc(NC(=O)c3cc(F)c(F)cc3Cl)sc2C1 | > 50 µM
COc1ccc(CCn2c(=N)c(C(=O)NCc3ccco3)cc3c(=O)n4cccc(C)c4nc32)cc1 | 50.2 µM (active)
CN(C)CCCn1c(N)c(C#N)c2nc(C#N)c(C#N)nc21 | 25 µM (active)
CCCOc1ccc(Cn2ccnc2)cc1[N+](=O)[O-] | > 50 µM
COc1ccc(-n2cnc3cc(NCc4ccco4)ccc32)cc1 | > 50 µM
N#C/C(=C\c1ccc(N2CCOCC2)o1)C(=O)N1CCOCC1 | 5.73 µM (active)
CCOC(=O)c1c(C)oc2cc(Br)c(OCC(N)=O)cc12 | > 50 µM
COc1ccc(C(=O)Cc2cnn(-c3ccccc3)c2)c(O)c1 | > 50 µM
CC1CC(=O)N(CC(=O)Nc2cccc(Cl)c2)c2ccccc2S1(=O)=O (configuration not stated) | > 50 µM
COC(=O)c1cc2c(ccn2C)n1C | > 50 µM
CCn1c2ccccc2c2cc(NC(=O)CNC)ccc21 | > 50 µM
CC(=O)c1ccc(-c2ccc(Cn3c(C)nc4cc(N)c(C)nc43)cc2)cc1 | > 50 µM
Oc1c(CN2CCN(c3ccc(F)cc3)CC2)cc(Cl)c2cccnc12 | > 50 µM
O=c1cc(CN2CCN(S(=O)(=O)/C=C/c3ccccc3)CC2)c2ccc(O)cc2o1 | 44.1 µM (active)
CCCC(C)c1nnc(NC(=O)C2CC(=O)N(c3ccc(OCC)cc3)C2)s1 (configuration not stated) | > 50 µM
CCN(CCO)C(=S)Nc1cc(C(=O)OC)ccc1C(=O)OC | > 50 µM
CC1(C)CC(=O)NC=C(c2ccccc2)C1 | > 50 µM
COC(=O)c1ccc2c(C(C)(C)O)c(C(C)(C)O)[nH]c2c1 | > 50 µM
CCOc1ccc(N=Cc2c(O)n(-c3cccc(C)n3)c(=O)c3ccccc23)cc1 | 34.7 µM (active)
CCC(=O)Nc1c(S(=O)(=O)c2ccccc2)c2nc3ccccc3nc2n1Cc1ccccc1 | 17.3 µM (active)
COc1cccc(C(=O)c2cc3ccc(O)cc3oc2=O)c1 | 28.1 µM (active)
N#Cc1c(N)n(CCOC(=O)c2ccc(Cl)cc2)c2nc3ccccc3nc12 | 3.73 µM (active)

— PubChem BioAssay AID435026 (Broad Institute, 2010)
